Screens: PubChem, several laboratories
CF NFkB block – inhibitors of cystic fibrosis induced NF-kB; KKLEB NF-kB-GFP reporter, PAF-induced, GFP fluorescence overnight; inhibition, % at 5 µM; 0.86% of 360,000 active;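 active means at least 50% inhibition at 5 µM, scaled per plate between neutral and stimulator controls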;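 further: PAF is a Pseudomonas aeruginosa culture filtrate used as stimulus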
Peg3 prom inh – inhibitors of Peg3 promoter. HeLa PEG-Prom luciferase reporter, luminescence, overnight. inhibition, % at 20 µM. 1.7% of 360,000 active. AID 588405;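 active means inhibition of at least 50% at 20 µM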
KKLEB cytotox – CF airway cell cytotoxicity counter-screen | activity change (cytotoxicity), % at 5 µM | AID 602141 | 0.36% of 360,000 active | KKLEB CF airway cells viability, ATPlite luminescence, overnight; active compounds read low; cells stimulated with P. aeruginosa culture filtrate;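 active means corrected activity change at or below -50% at 5 µM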
MITF TRPM1 inh – inhibitors of MITF-driven TRPM1 promoter in melanoma cells. SK-MEL-5 TRPM1 promoter luciferase, 24 h. inhibition, % at 12.5 µM. 0.83% of 330,000 active;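 active means mean inhibition across replicates of 60% or more, whatever share of single replicates reaches that level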
HIF-2a inh – inhibitors of HIF-2a. 786-0 RCC cells HIF-2a reporter, luciferase luminescence, overnight. inhibition, % at 18.8 µM. 0.72% of 360,000 active;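 active means inhibition of the luminescence signal of 40% or more relative to plate controls, in a single-dose primary screen at 18.75 µM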
CHOP inhibitor – inhibitors of CHOP induction in ER stress response; CHO-K1 CHOP-promoter luciferase, tunicamycin-induced, 15-18 h; inhibition, % at 10 µM; 3.8% of 220,000 active; AID 2732;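 active means compounds that reduced the stress-induced luciferase reporter signal by more than about 70% of percent inhibition, limit read from the data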
Hits are given with their value; n = inactive; x = not tested or not shown. A selection: hits, their analogues and other compounds. The true share with any hit is near 4.3%.

SMILES | CF NFkB block | Peg3 prom inh | KKLEB cytotox | MITF TRPM1 inh | HIF-2a inh | CHOP inhibitor
O=C(CSc1nnnn1C1CC2C=CC1C2)Nc1ccc(C(=O)O)cc1 (configuration not stated) | n | n | n | n | n | x
O=C(c1ccc2c(c1)OCO2)N1CCN(c2ccc(C(F)(F)F)cn2)CC1 | n | n | n | n | n | n
COc1ccc(/C=N/n2cc(-c3ccccc3)nc2N)cc1 | n | n | n | n | n | n
O=c1[nH]c(/C=C/c2ccccc2[N+](=O)[O-])nc2ccccc12 | n | n | n | n | n | 82
NC(Cc1ccc(Cl)cc1)c1csc(NC(=O)Nc2ccccc2)n1 (configuration not stated) | n | 101 | n | x | n | x
CCCCN(C(=O)CCCc1nc2ccccc2s1)c1c(N)n(CC(C)C)c(=O)[nH]c1=O | n | n | n | n | n | x
CCc1ccc([C@@H]2CC=C(C(=O)O)[C@H](c3ccccc3F)N2S(=O)(=O)c2ccc(C)cc2)cc1 | n | n | n | n | n | x
CCN(CC)CCNc1ncnc2c1[nH]c1ccc(OC)cc12 | x | x | x | x | x | n
COc1ccc(Cc2nc(-c3ccc(Cl)cc3)no2)cc1 | n | n | n | n | n | n
COC(=O)c1c(NC(=O)c2ccco2)sc2c1CCC2 | n | n | n | n | n | 76
c1ccc(COc2ncnc3c2ncn3CCCNCc2ccc3c(c2)OCO3)cc1 | n | n | n | n | n | x
Cc1ccc(O)c(C2=Nc3ccccc3N=C(c3ccco3)C2)c1 | n | n | n | n | n | 87
COc1ccc(C(=O)OCC(=O)Nc2nc3c(F)c(F)c(F)cc3s2)cc1OC | n | n | n | n | n | n
O=S(=O)(c1cccc(C(F)(F)F)c1)N1CCC(c2cc(-c3cccc4ccccc34)n[nH]2)CC1 | n | n | n | n | n | n
COc1ccc(N2CCN(CCC(=O)c3ccc4ccccc4c3)CC2)cc1 | n | 104 | n | n | n | x
CCC(C(=O)Nc1c(C)cccc1C)n1c(-c2cnc(C)cn2)nc2ccccc21 (configuration not stated) | x | x | x | x | n | x
O=C(Nc1ccccc1)Nc1nnc(-c2cccs2)s1 | n | n | n | n | n | n
CC[C@]12c3[nH]c4cc(-c5ccco5)ccc4c3CCN1C(=O)[C@@H](CC(=O)NC(C)(C)C)C[C@@H]2C(=O)N1CCN(C(=O)C2CC2)CC1 | n | n | n | n | n | x
O=C(Cn1c(=O)oc2cc(S(=O)(=O)N3CCCC3)ccc21)N1CCc2ccccc2C1 | n | n | n | n | n | 85.2
CCc1cc2cc(C)cc(C)c2nc1SCC(=O)N1CCCC1 | n | n | n | n | n | 87
CCN(C(=O)Cn1nc(C)c([N+](=O)[O-])c1C)C1CCS(=O)(=O)C1 (configuration not stated) | n | n | n | n | n | x
CCOC(=O)c1cc(-c2cccc(C(F)(F)F)c2)nc2nc(SC)[nH]c(=O)c12 | n | n | n | n | n | n
COc1ccc(CN(C)C(=O)CCl)cc1 | n | n | n | n | n | n
CCCCOc1ccc(S(=O)(=O)N2CCCCCC2)cc1 | n | n | n | n | n | 91
N#CC(Nc1ccccc1)c1ccccc1OCc1ccccc1 (configuration not stated) | n | n | n | n | n | 89
SMILES | CF NFkB block | Peg3 prom inh | KKLEB cytotox | MITF TRPM1 inh | HIF-2a inh | CHOP inhibitor
Cc1[nH]c2ccccc2c1C(=O)/C=C\c1ccccc1Cl | n | n | n | n | n | 74
CC(=O)c1ccc(-c2cnc3c(NC=O)cc(-c4ccc(N5CCN(C)CC5)cc4)cn23)cc1 | n | n | n | x | n | x
CCC(C)c1ccc2oc(-c3ccc(NC(=O)Cn4cnc5c(=O)n(C)c(=O)n(C)c54)cc3)nc2c1 (configuration not stated) | n | n | n | n | n | 78.9
CNc1c(NS(=O)(=O)c2ccc(C3CCCCC3)cc2)c(=O)oc2ccccc12 | n | n | n | n | n | x
Cn1c(=NC(=O)CCl)sc2ccccc21 | 94.5 | n | -85.6 | n | n | x
CC(C)OC(=O)c1c(NC(=O)Cn2cnc([N+](=O)[O-])n2)sc2c1CCCC2 | n | n | n | n | n | 93.3
CC1(C(=O)Nc2cccc(OC(F)(F)F)c2)Cc2c(-c3cccc(C(F)(F)F)c3)ccnc2O1 (configuration not stated) | n | n | n | x | n | x
CCCCNC(=O)C1CCN(S(=O)(=O)N2CCCCCC2)CC1 | n | n | n | n | n | n
COC(=O)c1c(NC(=O)c2c(-c3ccccc3Cl)noc2C)sc2c1CCC2 | n | n | n | n | n | 81
Cc1occc1-c1nnc(SCC(=O)Nc2nc(-c3ccccc3)cs2)o1 | n | n | n | n | n | 72
CC(C)C[C@H]1CN([C@@H](CC(C)C)CN2CCC[C@@H]2CN2C(=S)NC[C@@H]2Cc2ccc(O)cc2)C(=S)N1CC1CCCCC1 | 65 | 95 | -55 | x | n | x
CCOC(=O)c1c(NC(=O)C2C3C=CC(C3)C2C(=O)O)sc2c1CCC(CC)C2 (configuration not stated) | n | n | n | n | n | 72
CCN(CC)CC(=O)Nc1ccc([N+](=O)[O-])cc1 | n | n | n | n | n | n
COc1cccc(-n2c(SCC(=O)N3CCc4ccccc43)nnc2-c2c[nH]c3ccccc23)c1 | 60 | 101 | -58 | n | n | 90
CCOC(=O)N1C/C(=C\c2ccccc2)C(=O)/C(=C/c2ccccc2)C1 | 89 | 112 | n | 104 | 95 | n
COC(=O)C1=C(O)/C(=C\c2ccc(CNC(=O)C(=O)Nc3ccc(C)cc3)o2)N=C1C | n | n | n | n | n | n
CC(C)(C)c1ccc(C(=O)Nc2nnc(Cc3c[nH]c4ccccc34)s2)cc1 | n | n | n | n | n | 75
Cc1ccc2nc(Cl)c3nnnn3c2c1 | 70.8 | 110.9 | n | n | n | 105.1
Nc1c(C(=O)NCC2CCCO2)c2nc3ccccc3nc2n1/N=C/c1ccncc1 (configuration not stated) | n | 60 | n | n | n | x
COCC(=O)OCC(=O)N1N=C(c2ccc(Cl)cc2)CC1c1ccco1 (configuration not stated) | n | n | n | n | n | n
CCN(CC)CCOC(=O)c1ccc(NC(=O)CSc2nnc(-c3cccs3)n2CC)cc1 | n | n | n | n | n | x
COc1ccccc1-c1ccc2c(c1)C(C)(Cc1cc(Cl)ccc1C(F)(F)F)C(=O)N2 (configuration not stated) | n | 78 | n | x | n | x
O=C(Nc1ccc(F)cc1F)c1cccn1-c1ncc(C(F)(F)F)cc1Cl | n | n | n | n | n | n
Cc1cc(OCC(=O)Nc2ccc3oc(-c4ccncc4)nc3c2)ccc1Cl | n | 53 | n | n | n | n
Cc1cc(C)c(C(=O)c2ccccc2C(=O)O)c(C)c1 | n | n | n | x | n | x
O=C(Nc1cc(C(F)(F)F)ccc1N1CCOCC1)c1n[nH]c(=O)c2ccccc12 | n | n | n | n | n | 78
CCN(CC)c1nc(OCCNC(=O)Nc2ccccc2)nc(N(CC)CC)n1 | n | n | n | n | n | 90
CCC(C)n1c(=S)[nH]c2c(sc3ccc([N+](=O)[O-])cc32)c1=O (configuration not stated) | 54 | n | n | n | n | n
